Only some compounds are listed: those with a hit (about 5.9% of all), similar ones and a draw of the others.
GLP1R cytotox = cytotoxic in the GLP-1 receptor inverse agonist counter-screen. AID 624418. actives 0.13% (n = 410,000). Potency, µM (series often up to 38.3 µM), for inactives: top-dose activity change, negative = inhibition, usual class: inhibitors. HEK293 cAMP-luciferase reporter cells, luminescence, 24 h;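 also: loss of luciferase light is scored as toxicity; % is scaled to controls: 0 for no effect and ±100 for the full control effect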
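Quantitative HTS format, 1536 wells, 200 cells/uL seeded. Compounds: 23 nL, 24 h, 37 °C. Detection: luciferase reagent, luminescence at 12 min RT; decreased signal taken as cytotoxic.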
VP16 counter = counter-screen for ROR gamma inhibitors: Gal4-VP16 reporter; Drosophila S2 Gal4-VP16 UAS-luciferase, luminescence, 20 h; Potency, µM (doses to about 53.6 µM), for inactives: at the highest dose activity, negative = inhibition, most hits filed as inhibitors; actives 3.5% (n = 310,000); AID 2546;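 also: Gal4-VP16 expression switched on by copper sulfate through the metallothionein promoter; % is scaled to controls: 0 for no effect and ±100 for the full control effect; nearly all actives have a fitted effect of over 50% in size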
RORgamma inh = inhibitors of mouse ROR gamma transcriptional activity; actives 5.4% (n = 310,000); P51450; Potency, µM (series often up to 53.6 µM), for the others: at the highest dose activity change, negative = inhibition, hits mostly inhibitors; Drosophila S2 Gal4-RORgamma UAS-luciferase reporter, 20 h; also: % is scaled to controls: 0 for no effect and ±100 for the full control effect; nearly all actives have a fitted effect of over 60% in size
Target sequence (P51450 whole entry, looked up, the tested form may be a part): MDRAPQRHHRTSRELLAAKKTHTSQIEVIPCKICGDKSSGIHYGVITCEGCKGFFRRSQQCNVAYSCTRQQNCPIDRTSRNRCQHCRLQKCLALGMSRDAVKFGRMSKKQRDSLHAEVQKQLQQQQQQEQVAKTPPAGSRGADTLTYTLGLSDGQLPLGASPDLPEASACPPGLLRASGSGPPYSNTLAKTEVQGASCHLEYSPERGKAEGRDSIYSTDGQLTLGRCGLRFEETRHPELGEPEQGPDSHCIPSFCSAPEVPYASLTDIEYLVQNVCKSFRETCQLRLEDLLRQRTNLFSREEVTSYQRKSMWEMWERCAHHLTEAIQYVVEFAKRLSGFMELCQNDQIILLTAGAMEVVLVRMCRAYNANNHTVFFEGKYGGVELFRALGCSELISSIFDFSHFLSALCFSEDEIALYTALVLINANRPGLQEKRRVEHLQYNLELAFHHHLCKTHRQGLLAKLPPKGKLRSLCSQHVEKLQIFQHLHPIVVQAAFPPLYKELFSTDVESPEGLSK
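Stably transfected Drosophila Schneider cells are the test system, with ROR gamma fused to Gal4 and luciferase under UAS control; luminescence is read after 20 hr of 700 uM copper sulfate induction at ambient temperature.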
GLP-1R agonist = agonists of human GLP-1 receptor | P43220 | HEK293 GLP-1R CRE-luciferase, luminescence, 4-6 h; cells express a hypersensitive GLP-1R form | Potency, µM (doses to about 45.6 µM), inactives show at the top dose activation, most hits filed as activators | actives 0.007% (n = 380,000) | AID 624172; also: % of control where 0% means no effect
GLP-1R inv ag = inverse agonists of human GLP-1 receptor | actives 1.6% (n = 410,000) | HEK293 GLP-1R CRE-luciferase, luminescence, 24 h; GLP-1R form is constitutively active | Potency, µM (top dose mostly 38.3 µM), for the others: at the top dose activity change, negative = inhibition, actives largely listed as inhibitors | AID 624417; also: % is scaled to controls: 0 for no effect and ±100 for the full control effect; nearly all actives have a fitted effect of over 55% in size
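HEK293 cells stably co-expressing constitutively active GLP-1R and a cAMP-responsive luciferase reporter were seeded in DMEM with 10% Nu serum, given compounds after 12 h, and incubated 24 h at 37 deg C. Luminescence was then read.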
An asterisk follows results filed as active; ? = inconclusive; . = not tested or not shown; ! = not active in a repeat; [ ] = dose if it differs, or a comment. Calls follow the shape of the dose curve; as a rule, active = well fitted curve in the direction sought with a large enough effect; inconclusive = small, poorly fitted or top-dose-only effect, or another doubt; inactive = no such curve, though single readings can be large; an effect the other way counts as inactive or inconclusive. Potency is read from the fitted curve at half-maximal effect.

SMILES	GLP1R cytotox	VP16 counter	RORgamma inh	GLP-1R agonist	GLP-1R inv ag
CC(C)(C)NS(=O)(=O)c1ccc(OCC(=O)N2CCN(Cc3ccccc3)CC2)cc1	-1.3%	?	-38.8%	2.0%	-26.3%
CN(C)CCc1c[nH]c2ccccc12	.	.	.	2.4%[147 µM]	.
C(=NC1CCCCC1)=NC1CCCCC1	.	2.24µM*	?	.	.
Cn1cc(SCC(=O)Nc2nc3ccccc3s2)c2ccccc21	?	-8.3%[0.365 µM]	?	-13.9%	10µM*
COc1ccc(CN2Cc3cnnn3-c3ccccc3C2C#N)cc1 (stereo unspecified)	?	.	.	-13.0%	2.82µM*
CC(Cc1ccc2c(c1)OCO2)NO (stereo unspecified)	.	.	.	0.7%[110 µM]	.
CC(=O)c1cn(CCCOc2ccccc2)c2ccccc12	7.4%	6.31µM*	?	12.7%	?
O=[N+]([O-])c1ccc(N=Nc2c(Cl)cc(O)cc2Cl)cc1	?	5.01µM*	?	-8.0%	?
C[C@@H]1O[C@H](O[C@H]2C[C@@H](O)[C@@]3(CO)[C@H]4[C@@H](O)C[C@]5(C)[C@@H](C6=CC(=O)OC6)CC[C@]5(O)[C@H]4CC[C@]3(O)C2)[C@@H](O)[C@H](O)[C@@H]1O	.	-7.6%[17 µM]	-9.1%[16.9 µM]	.	.
S=C(Nc1ccccc1)Nc1cccc(Br)c1	4.9%	7.6%[10 µM]	11.2µM*	-2.9%	-29.1%
Cc1cc(OCCCN2CCC(C(O)(c3ccccc3)c3ccccc3)CC2)ccc1Br	?	.	.	-15.7%	?
Cc1ccc(-n2ncc(C(=O)NCCN3CCC(Cc4ccccc4)CC3)c2C2CCN(C(=O)OC(C)(C)C)CC2)cc1	?	.	.	.	10µM*
CCCC[N+](=O)[O-]	.	-12.1%	-17.8%	.	.
O=C1CCC[C@H]2[C@H]3CCCN4CCCC(=CN12)[C@@H]34	.	-3.5%	-4.7%	.	.
O=[N+]([O-])c1c(Cl)cccc1-c1c[nH]cc1Cl	.	?	?	17.9%	.
CON(C)C(=O)Nc1ccc(Br)c(Cl)c1	.	-10.1%	17.8%	.	.
N#CC1c2ccccc2-n2nncc2CN1Cc1cc(Cl)cc(Cl)c1 (stereo unspecified)	?	.	.	-13.0%	1.26µM*
CN1C(=O)C(Cl)(Cl)C(=O)c2ccccc21	?	?	11.2µM*	-1.9%	-16.0%
CCN1C[C@]2(C)CC[C@H](OC)[C@@]34[C@H]1C1(OCO[C@@]15C[C@H](OC)C1C[C@]3(O)C5[C@H]1OC)[C@@H](O)[C@H]24	.	-4.6%	7.1%	.	.
CC(C)[C@H](CO)Nc1nc(Nc2cccc(Cl)c2)c2ncn(C(C)C)c2n1	.	-0.2%	14.1µM*	.	.
Cc1nnc2n1-c1ccc(Cl)cc1C(c1ccccc1)=NC2	.	25.4%	2.51µM*	11.7%	.
O=[N+]([O-])c1ccc(CNCCc2ccccc2)cc1	0.3%	-0.4%	7.4%[1.91 µM]	-1.8%	4.0%
ClP(Cl)(Cl)(Cl)Cl	.	3.6%	-26.1%	.	.
N=C(N)SCc1ccc(Cl)cc1Cl	?	2.1%	0.0%	-8.3%	7.08µM*
CC(CN1CCNCC1)(NS(=O)(=O)c1ccccc1)c1ccccc1 (stereo unspecified)	?	-3.1%	19.2%	-5.7%	3.55µM*
SMILES	GLP1R cytotox	VP16 counter	RORgamma inh	GLP-1R agonist	GLP-1R inv ag
CC[C@@H](CO)NC(=O)[C@H]1C=C2c3cccc4c3c(cn4C)C[C@H]2N(C)C1	.	3.7%	-3.6%	.	.
CC(C)c1ccc(Oc2cccc3c2S(=O)(=O)N(C2CCCC2)CC(COCc2ccccc2)O3)cc1 (stereo unspecified)	-0.7%	.	.	6.3%	5.62µM*
CC1=CC(O)C(O)C2(C)C1CC1OC(=O)C(O)C3C(C)C(O)C4(O)OCC13C42 (stereo unspecified)	-12.9%	.	.	-24.0%	0.1%
CCCCn1c(=O)c(C(=O)NCCc2ccccc2)c(O)c2ccccc21	3.4%	?	?	-3.3%	11.5%
Oc1cccc2nc3ccccc3nc12	-0.7%	5.01µM*	?	-0.8%	13.7%
C=CCn1c(O)c(/C=C2/C=c3ccccc3=N2)c(=O)[nH]c1=S	-3.6%	?	35.0%[1.91 µM]	-2.2%	8.7%
COc1ccc(-n2nc(C(=O)NCC(=O)N3CCC4(CC3)OCCO4)c3ccccc3c2=O)c(OC)c1	-1.8%	10µM*	6.31µM*	5.5%	-5.6%
Cc1cccc(CCNCc2cc3cc(C)cc(C)c3[nH]c2=O)c1	-14.8%	-14.3%	-24.3%	-4.6%	-9.7%
COC(=O)[C@]1(C)C[C@H]1[C@H](NP(=O)(c1ccccc1)c1ccccc1)c1ccccc1	-7.8%	-0.9%	31.2%	-4.6%	-26.2%
CN1C2CCC1/C(=C/c1ccccn1)C(=O)/C2=C\c1ccccn1	?	2.51µM*	2.82µM*	-7.7%	-88.8%
CCC12CN3CC(CC)(CN(C1)C3c1ccccn1)C2=O (stereo unspecified)	-9.9%	.	.	.	2.9%
COC(C)(C)C	.	-12.4%	1.8%	.	.
Cc1cccc(CN2CCCC(C(=O)c3ccc(C(F)(F)F)cc3)C2)n1 (stereo unspecified)	?	7.94µM*	2.82µM*	21.8%	?
O=C(Nc1ccc2nc3ccccc3nc2c1)c1ccccc1	166.2%	-17.7%	?	-4.6%	16.1%
O=C(COC(=O)Cc1ccccc1)NNC(=O)c1ccc([N+](=O)[O-])cc1	3.6%	.	.	-3.3%	0.0%
O=C(C(=O)N1CCOCC1)c1cn(CCCOc2ccccc2)c2ccccc12	3.3%	2.1%[10 µM]	28.2%	2.2%	?
